# Laboratory results as given in PubChem BioAssay (EPA / NIEHS).
# Calls of active or inactive are those of the source. The calls were made as follows: active = hit-call score of the fitted dose curve at least 0.9, where 1 is the maximum; inactive = score below 0.9.
# Experiment: UKN4_HCS_LUHMES_cell_viability: Viability Assessment in the University of Konstanz (UKN) Leist Lab Neurite Outgrowth Assay in human LUHMES cells (UKN4) (AID 2284232)
# Procedure: UKN4_HCS_LUHMES is a cell-based, multiplexed-readout assay screening for neurite outgrowth and cell viability that uses LUHMES, a human central nervous system cell line, with measurements taken at […] after chemical dosing in a microplate: 96-well plate. UKN4, also referred to as NeuriTox, is an assay that uses LUHMES neuronal precursors as a model of dopaminergic neuronal differentiation. Following a 2-day differentiation period, cells are exposed to chemicals for 24 hr and neurite area is evaluated as a marker of neurite outgrowth using high-content imaging of cells stained with calcein AM. Cell viability is assessed using stain Hoechst H-33342.UKN4_HCS_LUHMES_cell_viability is an assay component measured from the UKN4_HCS_LHUMES assay. It is designed to make measurements of enzyme activity, a form of viability reporter, as detected with Fluorescence intensity signals by HCS Fluorescent Imaging.The assay endpoint UKN4_HCS_LUHMES_cell_viability was analyzed with bidirectional fitting relative to DMSO as the negative control and baseline of activity. Using a type of viability reporter, gain or loss-of-signal activity can be used to understand viability effects. To generalize the intended target to other relatable targets, this assay endpoint is annotated to the cell cycle intended target family, where the subfamily is viability.
# Proliferating LUHMES cells are seeded in proliferation medium for 24 hours. Day 0: Medium is changed from proliferation medium to differentiation medium. Day 2: Cell number reaches about 30-40 Mio per T175 flask. Cells are trypsinized and replated onto 96-well plates (30000 cells/well in 90 ul) in differentiation medium without cAMP and GDNF. At about 30 min - 2 hours after seeding, when cells have attached, the compounds are added (10 ul of each dilution; total volume 100 ul). Day 3: 23.5 h after toxicant treatment, cells are live-stained with H-33342 and calcein-AM and incubated for 30 min. After 24 h of treatment (including staining), the cells are imaged using a high-content microscope (Cellomics).
Structure (SMILES),outcome,AC50
Brc1ccc(Oc2cc(Br)c(Br)cc2Br)c(Br)c1,inactive,
COC(=O)[C@H]1[C@@H](OC(=O)c2ccccc2)C[C@@H]2CC[C@H]1N2C,inactive,
CC1(C)C(C=C(Cl)Cl)[C@H]1C(=O)O[C@H](C#N)c1cccc(Oc2ccccc2)c1 (some centres undefined),inactive,
CN1CC=C(c2ccccc2)CC1,inactive,
O=C1N[C@@H]2C(=C[C@H](O)[C@@H](O)[C@H]2O)c2cc3c(c(O)c21)OCO3,,0.256 µM (active)
CNC(C)Cc1ccc2c(c1)OCO2 (centres undefined),inactive,
CC(=O)[O-].CC(=O)[O-].O.O.O.[Pb+2],inactive,
[O-][Cl+3]([O-])([O-])O,inactive,
Brc1ccc(Oc2ccc(Br)cc2Br)c(Br)c1,,41.5 µM (active)
C[n+]1ccc(-c2cc[n+](C)cc2)cc1,inactive,
Clc1cc(Cl)c(-c2cc(Cl)c(Cl)c(Cl)c2Cl)cc1Cl,,19.1 µM (active)
C[n+]1ccc(-c2ccccc2)cc1,inactive,
[CH3][Sn]([CH3])([CH3])[Cl],,4.02 µM (active)
CC1(C)[C@H](C(=O)O[C@H](C#N)c2cccc(Oc3ccccc3)c2)[C@@H]1C=C(Br)Br,inactive,
CC(=O)Oc1ccc2c3c1O[C@H]1[C@@H](OC(C)=O)C=C[C@H]4[C@@H](C2)N(C)CC[C@@]341,inactive,
O=[As](O)(O)O,,71.4 µM (active)
CC(C)CC(C)c1sccc1NC(=O)c1cn(C)nc1C(F)(F)F (centres undefined),inactive,
CNC1(c2ccccc2Cl)CCCCC1=O (centres undefined),inactive,
[Cd+2].[Cl-].[Cl-],,8.98 µM (active)
CN1CC[C@]23c4c5ccc(O)c4O[C@H]2[C@@H](O)C=C[C@H]3[C@H]1C5,inactive,
[CH3][Hg][Cl],,0.381 µM (active)
CP(=O)(O)CCC(N)C(=O)O (centres undefined),inactive,
C/C(=C/C=C/[C@@H](C)C(=O)O)[C@H]1CN[C@H](C(=O)O)[C@H]1CC(=O)O,inactive,
CN[C@@H](C)Cc1ccccc1,inactive,
